# Compound activity deposited in PubChem BioAssay by National Center for Advancing Translational Sciences (NCATS).
# KDM5B inh: blocks human KDM5B histone demethylase activity; 220,000 compounds, 2.6% hits; Q9UGL1; KDM5B demethylase, FDH-coupled NADH fluorescence (FDH is formaldehyde dehydrogenase); Potency, µM (series often up to 57.7 µM), usual class: inhibitors; active means well fitted inhibition curve with a large enough effect; further: 0% is about no effect; nearly all actives have a fitted effect of over 70% in size
# Target sequence (Q9UGL1 whole entry, looked up): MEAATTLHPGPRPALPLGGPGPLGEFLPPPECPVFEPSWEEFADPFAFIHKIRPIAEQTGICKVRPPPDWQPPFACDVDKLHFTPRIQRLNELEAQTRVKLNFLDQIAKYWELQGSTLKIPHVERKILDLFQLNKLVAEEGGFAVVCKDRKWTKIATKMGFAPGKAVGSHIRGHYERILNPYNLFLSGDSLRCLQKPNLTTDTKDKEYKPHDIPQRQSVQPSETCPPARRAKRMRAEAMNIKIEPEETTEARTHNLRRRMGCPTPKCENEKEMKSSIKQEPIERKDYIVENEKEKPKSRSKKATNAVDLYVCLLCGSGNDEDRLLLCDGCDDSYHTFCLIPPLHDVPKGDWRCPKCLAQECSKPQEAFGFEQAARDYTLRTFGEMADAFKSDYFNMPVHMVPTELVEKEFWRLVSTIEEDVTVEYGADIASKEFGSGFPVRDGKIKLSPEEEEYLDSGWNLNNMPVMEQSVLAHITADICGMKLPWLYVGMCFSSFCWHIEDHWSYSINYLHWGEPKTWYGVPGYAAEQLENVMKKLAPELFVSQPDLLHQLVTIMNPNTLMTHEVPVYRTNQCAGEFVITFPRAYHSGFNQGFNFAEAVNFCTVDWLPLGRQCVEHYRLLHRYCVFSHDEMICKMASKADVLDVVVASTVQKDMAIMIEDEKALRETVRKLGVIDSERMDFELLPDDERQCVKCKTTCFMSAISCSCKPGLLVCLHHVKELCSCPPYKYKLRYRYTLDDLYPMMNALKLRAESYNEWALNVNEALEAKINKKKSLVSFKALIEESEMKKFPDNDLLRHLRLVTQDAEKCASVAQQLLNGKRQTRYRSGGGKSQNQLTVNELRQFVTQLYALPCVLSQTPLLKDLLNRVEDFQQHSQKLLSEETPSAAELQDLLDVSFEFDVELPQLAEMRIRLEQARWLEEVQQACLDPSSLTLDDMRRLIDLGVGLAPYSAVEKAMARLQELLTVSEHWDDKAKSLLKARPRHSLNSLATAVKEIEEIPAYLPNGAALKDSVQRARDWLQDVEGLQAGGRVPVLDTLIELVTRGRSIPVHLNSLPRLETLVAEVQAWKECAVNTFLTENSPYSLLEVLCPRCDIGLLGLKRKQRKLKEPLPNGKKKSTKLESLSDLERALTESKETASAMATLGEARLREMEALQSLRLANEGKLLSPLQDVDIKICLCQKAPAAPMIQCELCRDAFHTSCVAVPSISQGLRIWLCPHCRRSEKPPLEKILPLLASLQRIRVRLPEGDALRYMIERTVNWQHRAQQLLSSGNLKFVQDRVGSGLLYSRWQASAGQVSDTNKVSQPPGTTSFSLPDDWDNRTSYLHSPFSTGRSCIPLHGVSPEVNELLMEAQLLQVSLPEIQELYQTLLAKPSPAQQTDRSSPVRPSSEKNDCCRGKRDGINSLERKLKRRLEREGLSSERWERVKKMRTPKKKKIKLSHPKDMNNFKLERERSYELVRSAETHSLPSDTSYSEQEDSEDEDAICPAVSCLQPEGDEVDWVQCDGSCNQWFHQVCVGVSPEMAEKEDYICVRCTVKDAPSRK
#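 Here, H3K4me3 peptide (12.5 µM in substrate mix) is demethylated by KDM5BΔAP, 200 nM final, after 10 min compound exposure. Formaldehyde product is coupled through FDH (0.25 U/mL in mix) to NADH fluorescence; 30-min ΔRFU feeds dose-response curves.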
# Numbers without * were called inactive; i = inactive. The entries come from a sample that favours hits as a whole. Potency means the concentration at half of the fitted maximal effect.
SMILES,KDM5B inh
O=C(NCc1ccco1)[C@@H]1Cc2nc[nH]c2CN1Cc1cc2ccccc2o1,i
CN1C(=O)C(CC(=O)NCC2CCN(Cc3ccccc3F)CC2)=C2CCCCC21 (centres undefined),i
CCCCCCOc1ccc(CNCCCOCC)cc1,i
O=Cc1csc(-c2ccc(C(F)(F)F)cc2)n1,i
CN1CCN(c2ccc(-c3cccc(N)c3)nn2)CC1,i
Cc1cc(C(=O)NC2CCCCC2)c2cccc(C)c2n1,i
CCCNC(=O)CC(c1ccccc1OC)c1c[nH]c2c(CC)cccc12 (centres undefined),32µM*
Cn1ccc2c(C(=O)NCCC(N)=O)nc(-c3cccc(C(F)(F)F)c3)cc21,14µM*
CC(=O)c1ccc(NC(=O)N[C@H]2CO[C@H]3[C@@H]2OC[C@@H]3Nc2nccc(C(C)(C)C)n2)cc1,i
COCCCNC(=O)c1c[nH]c2ncccc12,i
N#Cc1cccc(-c2cn3c(n2)N(C(=O)c2ccccc2)CCC3)c1,20µM*
O=C(Nc1ccc(-c2nnc3n2CCCC3)cc1)c1cc(-c2ccccc2)n[nH]1,32µM*
Cc1noc2c(NCC3CCOCC3)cc(-c3ccc(Cl)cc3)nc12,i
O=C(Nc1cccc(C(F)(F)F)c1)c1cnc2c(c1)N(Cc1ccccc1)CCC2,7.1µM*
Cc1ccc(NC(=O)Cn2nc(-c3ccc(F)cc3)c3cnc4ccc(C)cc4c32)cc1,i
Cc1ccc(-c2cc3c(=O)n(CCNC(=O)Cc4cccc(F)c4)ccn3n2)c(C)c1,i
O=C1COc2ccc(-c3cccc(O)c3)nc2CN1Cc1ccc(C(F)(F)F)cc1,i
CCOc1ccc(-c2cc3c(=O)n(CCNC(=O)c4ccc(C)c(C)c4)ccn3n2)cc1,18µM*
CCc1oc2ccccc2c1/C=C(/C#N)C(=O)NC1CC1,i
COc1ccc(OC)c(Nc2nc3ccccc3nc2NS(=O)(=O)c2ccc(C)cc2)c1,i
CCn1c(SCC(=O)c2ccc(Cl)s2)nnc1-c1ccccc1,i
O=C(NCC1Cn2cccc2CN1Cc1ccccc1)C1CC1 (centres undefined),28µM*
Cc1cc2c(-c3cccc(CO)c3)nc(-c3c(C)noc3C)cc2[nH]1,i
CN(Cc1ccccc1)C(=O)Cc1ccc(N(Cc2cccc(F)c2)C(=O)c2ccco2)cc1,i
S=C(N/N=C1/CCCCc2ccccc21)NC1CCCCC1,i
SMILES,KDM5B inh
O=C(NCCc1noc(C2CCCO2)n1)c1cnc(-c2cccnc2)nc1 (centres undefined),i
CN1Cc2cccn2CC1CNC(=O)c1cc(CN2CCOCC2)on1 (centres undefined),18µM*
Cc1cccc(-c2nc3cnccn3c2NCCC(=O)NCc2ccc3c(c2)OCO3)c1,28µM*
C[C@@H]1CN(C(=O)c2ccc3c(c2)NC(C)(COCC2CC2)CO3)C[C@H](C)O1 (some centres undefined),i
Cn1nc(C(=O)OCCOc2ccccc2F)c2ccccc2c1=O,i
Cc1c(-c2ccccc2)c(=O)oc2ccc(Br)cc12,i
O=C(NCCNc1ncccn1)NCCC(c1ccccc1)c1ccccc1,i
CC(NC(=S)NNC(=O)CSCc1ccccc1)c1ccccc1 (centres undefined),i
COc1ccc(-c2nc3c(c(=O)[nH]2)CCN(C(=O)COc2ccc(F)c(F)c2)C3)cc1,22µM*
O=C(NC1CCCCC1)O[C@@H]1CO[C@H]2[C@@H]1OC[C@@H]2n1nnnc1-c1ccccc1,i
O=C(NCCn1nc(-c2ccc(F)cc2)ccc1=O)c1ccc(C(F)(F)F)cc1,i
CN(CC1CCOCC1)S(=O)(=O)c1ccc(F)c(Cl)c1,i
Cc1ccc(C)c(C(O)Cn2ccn3nc(-c4cccc(Br)c4)cc3c2=O)c1 (centres undefined),32µM*
Cn1cnc2ccc(-c3cccc(O)c3)nc2c1=O,i
CC(=O)N1CCN(c2ccnc(-c3nnc(C)n3-c3ccccc3)c2)CC1,35µM*
CCc1noc(-c2cccn3c(CNC(=O)c4cc(F)ccc4F)nnc23)n1,28µM*
CCCCc1ccc(NC(=O)Cn2cc(C#N)c3ccccc32)cc1,i
O=C(c1ccccc1)N1CCC(c2nn(-c3ccc(Cl)cc3)c(=O)[nH]2)CC1,i
CC(=O)Nc1ccc(NC(=O)CC2C(=O)Nc3nc(C)nn32)cc1 (centres undefined),i
CCCNC(=O)NC(=O)CN(CC(C)C)C1CC1,i
CC(C)OC(=O)c1nc2ccccc2nc1N1CCN(c2ccccc2)CC1,i
CC(C)C(=O)N1c2ccccc2NC2=C(C(=O)CC(C)(C)C2)C1c1cccnc1 (centres undefined),i
COc1cc(CNC(=O)CCc2ccncc2)ccc1OC1CCCC1,i
C#CCNC(=O)c1cc(-c2ccc(Cl)cc2Cl)c2cccn2n1,i
COCC1CN(C(=O)CC2=CCCCC2)CC12CCNCC2 (centres undefined),i
SMILES,KDM5B inh
COc1ccc(-c2ccnc3nc(CCC4CCCC4)nn23)cc1OC,13µM*
O=C(CC1CCCCC1)NCc1nnc2cc(-c3nc(C4CC4)no3)ccn12,14µM*
O=C(c1cccnc1)N1CCCC2(C1)C(=NC1CCCCC1)NC(=O)N2c1cccnc1 (centres undefined),i
CCC(CC)C(=O)Nc1ccc(F)cc1,i
CN(C)c1ccc(C(CNC(=O)/C=C/c2ccco2)c2c[nH]c3ccccc23)cc1 (centres undefined),i
O=C(NCCC1CCN(C(=O)Nc2cc(F)cc(F)c2)CC1)c1ccccc1,i
Cc1nc2c(s1)C[C@@H]1[C@](C)(CO)[C@H](O)CC[C@@]1(C)[C@@H]2CC(=O)Nc1ccccc1,i
Cc1cn2nc(C(=O)NCc3ccc(C(C)C)cc3)cc2c(N2CCSCC2)n1,14µM*
CC(Sc1ccc2c(c1)OCCCO2)C(=O)c1c[nH]c2ccccc12 (centres undefined),i
Oc1ccccc1Oc1ccc2nnc(-c3ccc(Br)cc3)n2n1,i
Nc1nc(CN2CCN(C(=O)CNC(=O)c3ccc(OC(F)F)cc3)CC2)nc2ccccc12,i
CN(C)C1CCN(c2ncc(C(C)(C)C(=O)O)c(N3CCOCC3)n2)C1 (centres undefined),i
Cc1ccc(Cl)cc1NC(=O)C(C)Oc1cccc(Cl)c1 (centres undefined),i
CSc1nc(N)c2c3c(sc2n1)CCCC3C (centres undefined),i
CCN(CC)C(=O)CCc1ccc(C(C)(C)C)cc1,i
Cc1ccc(C(=O)NC(CC(=O)O)c2cccs2)o1 (centres undefined),i
O=C(c1ccc2c(c1)OCO2)N1CC2CC(C1)[C@H]1CCCC(=O)N1C2 (some centres undefined),i
CCOc1ccc(C2Cn3nnc(-c4nc(-c5ccccc5)no4)c3CO2)cc1 (centres undefined),28µM*
COc1cc(-c2nc(-c3c(C)noc3C)cc3cc(C)oc23)ccn1,35µM*
O=C1COc2ccc(OCc3cccnc3)nc2CN1CCOc1ccccc1,i
CC(C)Cn1nc(C(=O)NCc2cccc(CN(C)C)c2)c2ccccc2c1=O,i
Cc1ccc(COc2ccccc2CNc2ncn[nH]2)cc1,i
CNc1nccc(N2CCC(CC(=O)NCCCN3CCC(C)CC3)CC2)n1,i
CN(CC(=O)N(C)c1c(N)n(Cc2ccccc2)c(=O)[nH]c1=O)Cc1cccc2ccccc12,i
COc1ccc(C(NC(=O)c2cccc(OC(F)F)c2)C2CC(O)C2)cn1 (centres undefined),i
SMILES,KDM5B inh
Cc1cccc2c1ccn2CCC(=O)Nc1nnc(CC(C)C)s1,i
Cc1cccc(OC[C@H]2C[C@@H](NC(=O)c3ccc(C#N)cc3)[C@H](O)[C@@H]2O)n1,i
Nc1cc(N2CC[C@@H](N3CCN(CCc4ccccc4)CC3)[C@H](O)C2)nc(N)n1,4.5µM*
O=C(O)c1ccc2oc(-c3ccccc3F)nc2c1,i
Cc1nc2cc(F)ccc2cc1C(=O)N(C)CC1COc2ccccc2O1 (centres undefined),i
Fc1ccccc1-c1noc(-c2nc(-c3cnccn3)no2)n1,i
O=C(c1ccccc1)N1CCC2(C1)C(=O)Nc1ccccc12 (centres undefined),i
CC1(C(=O)NCc2cnccn2)CCc2cnc(Nc3ccccc3)nc21 (centres undefined),i
COc1ccccc1-c1cc(=O)c2cc(NC(=O)c3ccccc3F)ccc2o1,i
